Screen size: about 48,000 compounds; about 13,000 (27%) showed an effect of 50% or more. This is one part of the list.
System: Wolbachia pipientis
Assay: Anti-Wolbachia Cell-Based Screen
Assay type: functional
Design: scale not given: in the data most compounds retested in dose-response had high values
Conditions: 5 µM

| Compound | Percent Effect |
| --- | --- |
| c1cnc2c(C3CCN(Cc4ccsc4)CC3)n[nH]c2n1 | -13.91% |
| Cc1cnn(CC2CN(Cc3cccc(C(N)=O)c3)CCO2)c1 (stereo not given) | 99.45% |
| Cn1cnnc1CNC(=O)Nc1ccc(OC2CCC2)c(F)c1 | 19.99% |
| CC(=O)c1cc(C(=O)N2CCC(CC(C)C)C2)c(=O)[nH]c1C (stereo not given) | 6.103% |
| O=C(CN1CCCC1Cn1cncn1)NCCOc1cccc(F)c1 (stereo not given) | 0.2795% |
| O=C(O)C(F)(F)F.c1coc(CN2CCn3c(COCC4CC4)nnc3C2)c1 | -16.88% |
| CC(C)c1noc(CS(=O)(=O)CC(=O)NCC(F)(F)F)n1 | -6.707% |
| CCOCCN1CCN(C(C)C(=O)Nc2ccnn2C(C)C)CC1 (stereo not given) | -7.106% |
| CC[C@@]1(O)CCN(Cc2cc(C3CCCCC3)no2)C[C@H]1O | 5.851% |
| CC1(CNS(=O)(=O)c2cccc(C(=O)N3CCSCC3)c2)COC1 | 5.198% |
| Cn1c(C(F)(F)F)nn(CCNC(=O)Nc2ccccc2F)c1=O | 4.89% |
| CC(C)CN1CCC(N2CCC(C(=O)N(C)C)CC2)CC1.O=C(O)C(F)(F)F.O=C(O)C(F)(F)F | 126.3% |
| CC(C)(C)C(O)CCNC(=O)c1ccc(F)cc1Cl (stereo not given) | 15.76% |
| OCC1CCCN1c1cc(N2CCC(OC3CCCC3)CC2)ncn1 (stereo not given) | 10.66% |
| O=C1CN(CCCNC(=O)Nc2ccccn2)CCN1 | 3.817% |
| Cc1ccc(C(=O)Cc2c(Cl)nc3n(C)c(=O)n(C)c(=O)n23)cc1 | 91.64% |
| COCCN(C)CCN1CC2(CCN(C3CCCNC3)CC2)OC1=O (stereo not given) | -6.573% |
| CN1CCC(N(Cc2ccco2)S(=O)(=O)c2ccc(Cl)cc2)CC1 | 18.55% |
| Cc1cc(C(=O)NCc2ccnc(N3CCN(C)CC3)c2)c(C)s1 | 0.2044% |
| CCOC(=O)[C@H]1[C@@H](O)C(=O)N(C)C12CCN(C(=O)C(CC)CC)CC2 | 87.69% |
| Cc1nc(CN(Cc2ccc3c(c2)OCCO3)C2CCCC2)no1 | 158.9% |
| O=C(c1cc(COc2ccc3c(c2)OCO3)[nH]n1)N1CC=CC1CO (stereo not given) | -1.873% |

| Compound | Percent Effect |
| --- | --- |
| c1csc(-c2nnc(CSCCN3CCOCC3)o2)c1 | 0.2217% |
| Cc1noc(C)c1CNC(=O)N(C1CC1)C(C)c1ccco1 (stereo not given) | -2.539% |
| CNC(=O)CN1CCC(CN(C)CCSc2ccccc2)CC1 | 112.7% |
| Cc1nnsc1CN(C)Cc1ccc(C(=O)Nc2sccc2C#N)cc1 | -8.441% |
| COc1ccc(SC(C)C(=O)N2CCC(NC(=O)C3CC3)CC2)cc1 (stereo not given) | -11.29% |
| Cn1cc(-c2nnn3c2COC(CNCc2nccs2)C3)cn1 (stereo not given) | 7.882% |
| CCC[C@@H]1CN(Cc2cc3c(cc2OC)OCCO3)C[C@H]1C(=O)O | -0.5486% |
| CN(C)C(=O)C1CCN(C2CCN(CC3CC3)CC2)CC1.O=C(O)C(F)(F)F.O=C(O)C(F)(F)F | 109% |
| COCCN1CC2(CCCN(C(=O)NCCc3cccs3)C2)CCC1=O (stereo not given) | 2.041% |
| CCOC(C)c1noc(CN2CCN(Cc3ccno3)CC2)n1 (stereo not given) | -9.724% |
| CN(C)C(=O)c1cccc(C2CNCCN2C)c1 (stereo not given) | 117.5% |
| NC(=O)C1(CCCc2cccnc2)CCCN(c2ncccn2)C1 (stereo not given) | -4.242% |
| O=C1[C@H]2CN(S(=O)(=O)C3CC3)C[C@H]2CN1CC1CC1 | 100.8% |
| O=C1CC2(CCN(c3nncs3)C2)CN1c1ccc2c(c1)OCCO2 (stereo not given) | 105.6% |
| CC(CCc1ccco1)NC(=O)Nc1cc(C(F)(F)F)c[nH]c1=O (stereo not given) | -5.295% |
| Cc1csc2ncc(-c3ccnc(N4CCC[C@@H]4CO)n3)c(=O)n12 | 56.16% |
| CCN(Cc1ccccc1)C1CCN(c2cc(C)nn2C)C1=O (stereo not given) | 8.776% |
| CSCCC(=O)N1CCCCC1CCn1cccn1 (stereo not given) | -3.819% |
| O=C(N[C@H]1CCCC[C@@H]1O)c1ccc2nc(-c3ccccc3)[nH]c2c1 | 121.7% |
| CCOC(C)c1nc(CN2CCN(c3ncc(C)cn3)CC2)cs1 (stereo not given) | 0.6685% |
| Cc1cc(Nc2ccc(F)cn2)cc(C2CCN(Cc3ncc[nH]3)C2)n1 (stereo not given) | 87.11% |
| Cc1[nH]nc2ncc(C(=O)N3CCN(CC(O)C(C)(C)C)CC3)cc12 (stereo not given) | -16.51% |

| Compound | Percent Effect |
| --- | --- |
| CCn1cc(CN2CCCC2c2nc(-c3ccccc3)no2)cc1C#N (stereo not given) | -29.44% |
| CCc1ncnc2c1CCN(Cc1cccs1)CC2.O=C(O)C(F)(F)F | -3.657% |
| CN(C(=O)c1ccc(Cl)cn1)c1ccccc1S(C)(=O)=O | -14.63% |
| CCN(CC)Cc1ccc(C(=O)NC2CCc3cc(Cl)ccc32)o1 (stereo not given) | 1.872% |
| CCc1ccc(NC(=O)C2CCN(C(=O)COC)CC2)cc1 | -3.205% |
| O=C(c1ccoc1)N1CCCN(C(=O)c2ccc(C3CCCN3)s2)CC1 (stereo not given) | 16.47% |
| Cc1nn(C)c(N(C)C)c1CNC(C)c1cccnc1 (stereo not given) | 9.889% |
| O=C(O)c1cccc(C2CCCN(S(=O)(=O)N3CCOCC3)C2)c1 (stereo not given) | 13.32% |
| O=C(c1cn[nH]c1)N1CCC2(CCCN(Cc3ccc(F)c(F)c3)C2)C1 (stereo not given) | -7.691% |
| CC(C)Cc1cc(CNC(=O)c2cccc3c2OCC3)no1 | -12.78% |
| COc1ccc(OCCN2CCOCS2(=O)=O)cc1 | -3.078% |
| O=c1cc(N2CCCC2)cnn1CCc1cccc(F)c1 | 9.222% |
| CC(C)NC(=O)N1CC[C@@H]2CN(S(C)(=O)=O)CCO[C@@H]2C1 | 112.1% |
| CN(C)CC(=O)N1CCO[C@@H]2CC(COCc3ccncc3)C[C@H]21 (stereo not given in full) | 100.6% |
| Cc1ncc(C(=O)NCCNC(=O)c2ccccc2)s1 | 117.1% |
| CCN1CC2(CC1=O)CN(C(C)=O)CCN(S(C)(=O)=O)C2 (stereo not given) | -3.303% |
| Cl.FC(F)Oc1ccc(CNCc2cc(Cl)c3c(c2)OCO3)cc1 | -3.122% |
| O=C(c1ccc(F)c(F)c1)N1CCCC(Nc2ccc(F)cc2)C1 (stereo not given) | -4.983% |
| C[C@@H]1C[C@H]2CN(C(=O)C3=CCCC3)C[C@H]2O1 | -41.87% |
| CCCC(O)CN1CCC(=O)N(CCOC)Cc2ccccc21 (stereo not given) | 121.9% |
| CCSCCNC(=O)Nc1cc(C(=O)N2CCOCC2)ccc1Cl | 4.121% |
